Screening results as filed in PubChem.
FMDV antiviral: foot and mouth disease virus antiviral activity | FMDV antiviral cell-based qHTS | Potency, µM (top dose mostly 57.9 µM), for the others: at the highest dose activity change, negative = inhibition, hits mostly inhibitors | AID 1159524 | hit rate 1.2% among 410,000; calls by dose curve; tested in HEK293T cells; also: read-out not given here; potency is read from the fitted curve at half-maximal effect; nearly all actives have a fitted effect of over 45% in size
HCMV antiviral: inhibitors of human cytomegalovirus; HFF cells, HCMV-luciferase reporter, 72 h; active compounds read low; activity change, negative = inhibition, % at 57.5 µM; hit rate 4.5% among 410,000; AID 1259415; in the data active = activity change below about -60%; inconclusive = no clear call, values can overlap the other calls; inactive = above about -39%
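Inhibition of viral replication was scored as loss of reporter luminescence in HFFs infected with HCMV-luciferase (MOI 1 PFU/cell) for 72 h; compounds tested at 2 doses, normalized to buffer and Salinomycin controls.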
Vaccinia mCherry: inhibitors of vaccinia virus infection (mCherry reporter signal). Vaccinia virus mCherry reporter infection, fluorescence. Potency, µM (doses to about 36.5 µM), inactives show top-dose activity change, negative = inhibition, actives largely listed as inhibitors. hit rate 0.63% among 310,000. AID 720579; calls by dose curve; tested in A549 cells; also: potency is read from the fitted curve at half-maximal effect; nearly all actives have a fitted effect of over 35% in size
VACV Venus inh: inhibitors of vaccinia virus (Venus reporter). hit rate 0.46% among 330,000. AID 720580. Potency, µM (top dose mostly 36.5 µM), inactives show at the highest dose activity change, negative = inhibition, most hits filed as inhibitors. Vaccinia virus Venus reporter expression, fluorescence; calls by dose curve; tested in A549 cells; also: potency is read from the fitted curve at half-maximal effect; nearly all actives have a fitted effect of over 30% in size
HCV inh: blocks hepatitis C virus | hit rate 3.4% among 340,000 | AID 651820 | Huh7.5.1 HCVcc-Cre infection, luciferase reporter, 44 h | Potency, µM (highest dose often 41.8 µM), for inactives: at the highest dose activity change, negative = inhibition, most hits filed as inhibitors; active = well fitted inhibition curve with a large enough effect; inconclusive = small, poorly fitted or top-dose-only effect, or another doubt; inactive = no such curve, though single readings can be large or run the other way; also: potency is read from the fitted curve at half-maximal effect
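Antiviral activity was scored by luciferase reporter output from cells infected with HCVcc-Cre (~0.5 moi) in presence of compound, 44 h infection period, cells seeded 1,000/well 4 h prior.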
* = called active by the depositor; [ ] = remark or other dose. An excerpt weighted towards active compounds, which were near 7.3% of everything screened. % is scaled to controls: 0 for no effect and ±100 for the full control effect.

Screening CCOc1ccc(CN(C)C(C)C(=O)Nc2ccc([N+](=O)[O-])cc2Cl)cc1OC (configuration not stated) returned FMDV antiviral 22µM*, HCMV antiviral inconclusive, Vaccinia mCherry -8%, VACV Venus inh -13% and HCV inh 9%.
Screening CNc1oc(/C=C/c2cc(OC)c(OC)c(OC)c2)nc1C#N returned FMDV antiviral -16%, HCMV antiviral 164, Vaccinia mCherry -12% and VACV Venus inh -16%.
Screening C=CCC1(CC=C)CCCN1C(=O)c1cc(COc2cccc(OC)c2)on1 returned FMDV antiviral -24%, HCMV antiviral 0 and HCV inh 14µM*.
Screening CCN(CC)CCCNC(=O)CCc1c(C)nc2c(c1C)c(=O)n(C)c(=O)n2C returned FMDV antiviral -14%, HCMV antiviral -65*, Vaccinia mCherry 7% and VACV Venus inh 4%.
`CCc1nn(CCCC(=O)NCc2cc(Br)ccc2OC)c(=O)c2cc3occc3n12` gave FMDV antiviral -14%, HCMV antiviral -37, Vaccinia mCherry 1%, VACV Venus inh -1% and HCV inh 10µM*.
Screening COc1cc(C(=O)Nc2ccccc2N2CCCCC2)cc(OC)c1OC returned FMDV antiviral inconclusive, HCMV antiviral inconclusive, Vaccinia mCherry inactive, VACV Venus inh -15% and HCV inh inconclusive.
Screening CCc1cc(C(=O)Nc2cnn(Cc3ccc(F)cc3)c2)no1 returned FMDV antiviral 37%, HCMV antiviral 55, Vaccinia mCherry 0% and VACV Venus inh 7%.
Screening Cc1c(C)n(C)c2ccc(C(=O)NCCc3ccc(Cl)cc3)cc12 returned FMDV antiviral -2%, HCMV antiviral 0, Vaccinia mCherry -12% and VACV Venus inh -2%.
`Cc1nc2ncccn2c1-c1csc(Nc2ccc(N(C)C)cc2)n1` gave FMDV antiviral inconclusive, HCMV antiviral -65*, Vaccinia mCherry inconclusive, VACV Venus inh inconclusive and HCV inh -22%.
O=C1C=C(c2cccs2)C[C@H](c2ccccc2)[C@H]1n1nnc([N+](=O)[O-])n1 was read as FMDV antiviral -2%, HCMV antiviral -80*, Vaccinia mCherry inconclusive, VACV Venus inh inconclusive and HCV inh inconclusive.
Screening CC(=O)Nc1ccc(/C=N/NC(=O)c2cccc(S(=O)(=O)N3CCOCC3)c2)cc1 returned FMDV antiviral -5%, HCMV antiviral -102*, Vaccinia mCherry -14%, VACV Venus inh -10% and HCV inh 27%.
Screening O=C1c2cccc3c([N+](=O)[O-])ccc(c23)C(=O)N1c1nccs1 returned FMDV antiviral 35µM*, HCMV antiviral -95* and HCV inh inconclusive.
For O=C(CN1CCN(C(=O)c2ccco2)CC1)Nc1ccc(Cl)c(S(=O)(=O)N2CCOCC2)c1 the results were FMDV antiviral -19%, HCMV antiviral -37, Vaccinia mCherry inactive, VACV Venus inh -8% and HCV inh -10%.
Screening Cc1cc(NC(=O)Nc2ccc(N(C)C)cc2)c2cc(F)cc(F)c2n1 returned FMDV antiviral -11%.
COc1ccc(-c2nnc(SCC(=O)NC3CCCCC3)n2N)cc1 was read as FMDV antiviral -4%, HCMV antiviral -28, Vaccinia mCherry -1%, VACV Venus inh -15% and HCV inh 22%.
COc1ccc2sc(-c3ccc(S(C)(=O)=O)cc3)c(-c3ccc4c(c3)OCCO4)c2c1 was read as FMDV antiviral -15%, HCMV antiviral -38, Vaccinia mCherry -21%, VACV Venus inh -24% and HCV inh inconclusive.
`Cc1[nH]nc(C(F)(F)F)c1N=NN1CCOCC1` gave FMDV antiviral 20µM*, HCMV antiviral -11, Vaccinia mCherry inconclusive, VACV Venus inh inconclusive and HCV inh 16µM*.
CCc1ccc(N2C(=O)CSC23C(=O)N(Cc2cccc(OC)c2)c2ccccc23)cc1 (configuration not stated) was read as FMDV antiviral -19%, HCMV antiviral -12, Vaccinia mCherry -13% and VACV Venus inh -4%.
Screening CCOC(=O)c1ccc(NC(=O)c2ccc(C)c(S(=O)(=O)N3CCOCC3)c2)cc1 returned FMDV antiviral 14µM*, HCMV antiviral inconclusive, Vaccinia mCherry inconclusive, VACV Venus inh inconclusive and HCV inh 5µM*.
For COC(=O)c1ccc(NC(=O)CCc2c(C)nc3c(c(C)nn3C(C)(C)C)c2C)cc1 the results were FMDV antiviral -1%, HCMV antiviral 3, Vaccinia mCherry -26% and VACV Venus inh -27%.
Screening CC(C)N1CC=C(c2c[nH]c3ccccc23)CC1 returned FMDV antiviral inconclusive, HCMV antiviral -67*, VACV Venus inh inconclusive and HCV inh inconclusive.
`Cn1cc(CCC(=O)N2CCCC(CCC(=O)NCc3ccccc3F)C2)cn1` (configuration not stated) gave FMDV antiviral 17%, HCMV antiviral -24 and HCV inh 24%.
CCOc1ccc2c(c1)OC(c1ccc(C)cc1)(C(F)(F)F)NC2=O (configuration not stated) was read as FMDV antiviral -2%, HCMV antiviral -83*, Vaccinia mCherry inconclusive, VACV Venus inh inconclusive and HCV inh -18%.
O=C(CNC(=O)c1ccccc1Cl)NCCc1cccs1 was read as FMDV antiviral 40%, HCMV antiviral -24, Vaccinia mCherry -8%, VACV Venus inh -8% and HCV inh 14%.
O=C(Nc1ccc(Br)cc1)c1ccc(F)c(S(=O)(=O)NC2CCCCCC2)c1 was read as FMDV antiviral -25%, HCMV antiviral -98*, Vaccinia mCherry inconclusive and VACV Venus inh -30%[7.34 µM].
For CN=C1S/C(=C\c2cc(C)n(-c3ccccc3F)c2C)C(=O)N1C the results were FMDV antiviral -11%, HCMV antiviral -66*, Vaccinia mCherry -2%, VACV Venus inh -18% and HCV inh inconclusive.
For CCN(CC)C(=O)CN1C(=O)/C(=C/c2ccccc2)SC1=S the results were FMDV antiviral -13%, HCMV antiviral -63*, Vaccinia mCherry -21%, VACV Venus inh -7% and HCV inh inconclusive.
For CCN1C[C@@H]2[C@@H]3C(=O)N(Cc4ccccc4)C(=O)[C@@H]3[C@](C)(C(=O)OC)N2C1=NC1CCCCC1 the results were FMDV antiviral -1%, HCMV antiviral -18, Vaccinia mCherry -22%, VACV Venus inh 3% and HCV inh inconclusive.
`COc1cccc(/C=N/NC(=O)c2cc3c(OC)ccc(OC)c3[nH]2)c1O` gave FMDV antiviral -20%, HCMV antiviral -99*, Vaccinia mCherry inconclusive, VACV Venus inh inconclusive and HCV inh 2.5µM*.
`Cc1ccc(Cl)cc1NC(=O)CC(O)(C(F)(F)F)C(F)(F)F` gave HCMV antiviral -102*, Vaccinia mCherry inconclusive, VACV Venus inh 28µM* and HCV inh 22µM*.
